{"source": "PubChem BioAssay"}
{"tested_on": "not listed separately", "assay": "mitochondrial membrane potential change in A549 cells, profiling panel, cell-based, JC-1 fluorescence, basal, 24 h, 100 nL (AID 1138);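 note: A549 lung adenocarcinoma cells under basal conditions with no added stimulus; test concentration not given here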", "details": "higher = more signal"}
{"smiles": "CCCN1C(=O)[C@@]2(CCS(=O)(=O)c3ccccc3)N=C(c3ccc(OCCCO)cc3)O[C@H]2c2ccccc21", "z-score": 0.782}
{"smiles": "O=C(O)[C@@H]1Cc2c([nH]c3ccccc23)[C@@H](c2ccccc2)N1", "z-score": 0.375}
{"smiles": "C[C@@H]1CC[C@H]2C(=O)N3CCC[C@H]3C(=O)N2[C@H]1c1ccc(Br)cc1", "z-score": 1.68}
{"smiles": "CCC#CCN(Cc1ccccc1Br)[C@H](/C=C/c1ccccc1)[C@@H](O)Cc1ccccc1", "z-score": -0.565}
{"smiles": "[N-]=[N+]=NCc1ccccc1C[C@]1(C(N)=O)N=C(c2ccc(OCCCO)cc2)O[C@H]1c1ccccc1CN=[N+]=[N-]", "z-score": 1.3}
{"smiles": "C=CCC(OC(C)=O)[C@@H]1[C@@H](N(Cc2ccc(-c3ccccc3)cc2)C(=O)c2ccc(-c3ccccc3)cc2)c2cc(OCCCO)ccc2N1C(=O)Cc1ccc(OC)cc1", "note": "(stereo not given in full)", "z-score": 0.764}
{"smiles": "O=C1C[C@@](C(=O)NC2CC2)(c2ccc([N+](=O)[O-])cc2)[C@@H](c2ccc(CO)cc2I)N1CC12CC3CC(CC(C3)C1)C2", "z-score": -0.558}
{"smiles": "Cc1ccc(N2C(=O)c3ccccc3[C@@H](C(=O)NCC(F)(F)F)[C@@H]2c2ccc(CO)cc2)nc1", "z-score": -0.913}
{"smiles": "C=CC[C@]1(C(=O)O)N=C(c2ccc(OCCCO)cc2)O[C@H]1c1ccccc1", "z-score": -0.124}
{"tested_on": "Lefty1", "assay": "Lefty1 binders on small-molecule microarrays, primary screen, biochemical, small-molecule microarray, 635/667 nm fluorescence (AID 1139)", "details": "small-molecule microarray binding, fluorescence 635/667; higher = more signal"}
{"smiles": "COc1ccc(CCN2C(=O)[C@@]3(c4ccc([N+](=O)[O-])cc4)CC(=O)N(CC45CC6CC(CC(C6)C4)C5)[C@@H]3c3ccc(CO)cc32)cc1", "composite z-score": -0.531}
{"smiles": "C=CCN1C(=O)[C@@]2(Cc3ccccc3)N=C(c3ccc(OCCCO)cc3)O[C@H]2c2ccccc21", "composite z-score": 0.398}
{"smiles": "CN1CCC(CCCO)=CC1C1CC1", "note": "(stereo not given)", "composite z-score": 1.12}
{"smiles": "CC(C)N1CC=CC23O[C@@H]4/C=C\\CCCOC(=O)C4[C@H]2C(=O)N(CCCCCO)[C@@H]3C1=O", "note": "(stereo not given in full)", "composite z-score": -1.52}
{"smiles": "COCCOC(=O)N1C(=O)[C@@]2(c3cc(C#CCC(C(=O)OC)C(=O)OC)ccc31)[C@H](C(=O)N1CCN(c3ncccn3)CC1)[C@H]1C(=O)O[C@H](c3ccccc3)[C@H](c3ccccc3)N1[C@@H]2c1ccc(O)cc1", "composite z-score": 0.72}
{"smiles": "CCC(=O)[C@]12O[C@@]3([C@@H]4C(=O)OCC[C@@H]41)N(Cc1ccccc1)C(C)=C(C(=O)OC)[C@@H](c1ccccc1)N3C2=O", "composite z-score": 0.197}
{"smiles": "COC(=O)[C@@]1(Cc2ccc(OC)cc2)[C@H]2c3cc(C(=O)N(C)C)n(Cc4ccc(C)c(F)c4F)c3C[C@H]2CN1C(=O)c1ccccc1", "composite z-score": -0.826}
{"smiles": "COc1cc(CO)cc(I)c1O[C@H]1C=C(C(=O)NCCO)C[C@@H](NCCc2c[nH]c3ccccc23)[C@@H]1O", "composite z-score": 0.28}
{"smiles": "Cc1ccc(N2C(=O)c3ccccc3[C@](C)(C(=O)O)[C@@H]2c2ccc(CO)cc2)nc1", "composite z-score": -1.28}
{"smiles": "COC(=O)[C@@]1(Cc2ccccc2)[C@H]2c3cc(C(=O)N4CCCC4)n(CCN4CNCC4=O)c3C[C@H]2CN1C(=O)c1ccccc1", "composite z-score": -0.0783}
{"smiles": "CO[C@@H]1COC(=O)[C@H](C)NC(=O)CC=C[C@@H](C)[C@H](OC)COC(=O)[C@H](C)NC(=O)CC=C[C@H]1C", "composite z-score": 0.59}
{"smiles": "C=C(COC)/C(=C/C[C@@H](OC(C)=O)c1cccc(OCCO)c1)c1cc(C(=O)OC)ccc1OC", "composite z-score": 0.499}
{"smiles": "CCOC(=O)C[C@H]1[C@H](OC(=O)c2ccccc2-c2ccccc2)[C@@H](NC(=O)c2ccc(-c3ccccc3)cc2)c2cc(OCCCO)ccc2N1C(=O)Cc1ccc(OC)cc1", "composite z-score": 0.566}
{"smiles": "[N-]=[N+]=NCc1ccccc1C[C@]1(C(=O)N2CCCCC2)N=C(c2ccc(OCCCO)cc2)O[C@H]1c1ccccc1CN=[N+]=[N-]", "composite z-score": 0.453}
{"smiles": "CO[C@H]1COC(=O)[C@@H](OCc2ccccc2)C=C[C@H](C)[C@@H](OC)COC(=O)[C@H](OCc2ccccc2)C=C[C@@H]1C", "composite z-score": 0.67}
{"smiles": "COCCOC(=O)N1C(=O)[C@@]2(c3cc(C#CCNC(N)=O)ccc31)[C@H](c1ccc(OCCO)cc1)N1[C@H](c3ccccc3)[C@H](c3ccccc3)OC(=O)[C@H]1[C@@H]2C(=O)Nc1nc2ccccc2s1", "composite z-score": 0.83}
{"smiles": "CCOC(=O)C1=CC[C@@H](c2ccc(-c3ccc(OCc4ccccc4)cc3)c(OC)c2)N(S(=O)(=O)c2ccc(C)cc2)[C@H]1c1ccccc1", "composite z-score": 0.329}
{"smiles": "Cc1ccc(S[C@]2(C(=O)O)CC(=O)N(Cc3ccccc3)[C@@H]2c2ccc(CO)cc2)cc1", "composite z-score": -0.532}
{"smiles": "Cc1ccc(S[C@]2(C(=O)NC(C)C)CC(=O)N(Cc3cc(C(F)(F)F)cc(C(F)(F)F)c3)[C@@H]2c2ccc(CO)cc2I)cc1", "composite z-score": -0.919}
{"smiles": "CO[C@@H]1COC(=O)[C@H](COCc2ccccc2)NC(=O)CC=C[C@@H](C)[C@H](OC)COC(=O)[C@H](COCc2ccccc2)NC(=O)CC=C[C@H]1C", "composite z-score": 0.886}
{"smiles": "CCC1=C2CN(Cc3ccccc3Br)[C@@H]([C@@H](O)Cc3ccccc3)C2C=CCC1", "note": "(stereo not given in full)", "composite z-score": 1.25}
{"smiles": "COCCOC(=O)N1C(=O)[C@@]2(c3cc(C#CCC(C(=O)OC)C(=O)OC)ccc31)[C@H](c1ccccc1OCCO)N1[C@H](c3ccccc3)[C@H](c3ccccc3)OC(=O)[C@H]1[C@@H]2C(=O)N1CCCCCCC1", "composite z-score": 1.55}
{"smiles": "CO[C@@H]1COC(=O)[C@@H]2CCCN2C(=O)CC=C[C@@H](C)[C@H](OC)COC(=O)[C@@H]2CCCN2C(=O)CC=C[C@H]1C", "composite z-score": 1.31}
{"smiles": "C=C(COC)/C(=C/C[C@H](OC(C)=O)c1ccc(OCCO)cc1)c1cnc2ccccc2c1", "composite z-score": 1.27}
{"smiles": "CC(=O)Nc1ccc([C@H]2[C@H](C)CC[C@H]3C(=O)N4[C@@H](CC[C@@H](C)[C@@H]4c4ccc(NC(C)=O)cc4)C(=O)N32)cc1", "composite z-score": 1.54}
{"smiles": "CN(C)CCCC[C@@H]1NC(=O)[C@@H]2C[C@H](C(=O)O)[C@H](c3ccc(O)cc3)N2C1=O", "composite z-score": 1.64}
{"smiles": "C[C@@H]1CC[C@H]2C(=O)N3[C@@H](CC[C@@H](C)[C@@H]3c3cccc(N4CCOCC4)c3)C(=O)N2[C@H]1c1cccc(Br)c1", "composite z-score": 1.15}
{"smiles": "CCCN1C(=O)[C@@]2(CCS(=O)(=O)c3ccccc3)N=C(c3ccc(OCCCO)cc3)O[C@H]2c2ccccc21", "composite z-score": 0.78}
{"smiles": "O=C(O)[C@@H]1Cc2c([nH]c3ccccc23)[C@@H](c2ccccc2)N1", "composite z-score": 0.244}
{"smiles": "C[C@@H]1CC[C@H]2C(=O)N3CCC[C@H]3C(=O)N2[C@H]1c1ccc(Br)cc1", "composite z-score": 0.724}
{"smiles": "CCC#CCN(Cc1ccccc1Br)[C@H](/C=C/c1ccccc1)[C@@H](O)Cc1ccccc1", "composite z-score": -0.978}
{"smiles": "[N-]=[N+]=NCc1ccccc1C[C@]1(C(N)=O)N=C(c2ccc(OCCCO)cc2)O[C@H]1c1ccccc1CN=[N+]=[N-]", "composite z-score": -0.621}
{"smiles": "C=CCC(OC(C)=O)[C@@H]1[C@@H](N(Cc2ccc(-c3ccccc3)cc2)C(=O)c2ccc(-c3ccccc3)cc2)c2cc(OCCCO)ccc2N1C(=O)Cc1ccc(OC)cc1", "note": "(stereo not given in full)", "composite z-score": 0.0287}
{"smiles": "O=C1C[C@@](C(=O)NC2CC2)(c2ccc([N+](=O)[O-])cc2)[C@@H](c2ccc(CO)cc2I)N1CC12CC3CC(CC(C3)C1)C2", "composite z-score": 1.15}
{"smiles": "Cc1ccc(N2C(=O)c3ccccc3[C@@H](C(=O)NCC(F)(F)F)[C@@H]2c2ccc(CO)cc2)nc1", "composite z-score": -3.17}
{"smiles": "C=CC[C@]1(C(=O)O)N=C(c2ccc(OCCCO)cc2)O[C@H]1c1ccccc1", "composite z-score": -1.09}
